# According to article PMC4336329 (PLoS ONE, 2015):
# The campaign covered roughly 310,000 compounds. About 14,000 (4.5%) showed an effect of 50% or more. The effect is printed as a negative number. Many of the other results were omitted from the sample, so strong results are more common in it than they were.
# Biological target: human ether-à-go-go-related gene (hERG) potassium channel (human, UniProt Q12809)
# Assay: primary screen, population patch clamp on CHO cells stably expressing hERG; higher = less effect of the substance
# 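Also: peak tail current of the secondary pulse compared with the same well before compound.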
# Sequence of human ether-à-go-go-related gene (hERG) potassium channel (Q12809 whole entry, looked up): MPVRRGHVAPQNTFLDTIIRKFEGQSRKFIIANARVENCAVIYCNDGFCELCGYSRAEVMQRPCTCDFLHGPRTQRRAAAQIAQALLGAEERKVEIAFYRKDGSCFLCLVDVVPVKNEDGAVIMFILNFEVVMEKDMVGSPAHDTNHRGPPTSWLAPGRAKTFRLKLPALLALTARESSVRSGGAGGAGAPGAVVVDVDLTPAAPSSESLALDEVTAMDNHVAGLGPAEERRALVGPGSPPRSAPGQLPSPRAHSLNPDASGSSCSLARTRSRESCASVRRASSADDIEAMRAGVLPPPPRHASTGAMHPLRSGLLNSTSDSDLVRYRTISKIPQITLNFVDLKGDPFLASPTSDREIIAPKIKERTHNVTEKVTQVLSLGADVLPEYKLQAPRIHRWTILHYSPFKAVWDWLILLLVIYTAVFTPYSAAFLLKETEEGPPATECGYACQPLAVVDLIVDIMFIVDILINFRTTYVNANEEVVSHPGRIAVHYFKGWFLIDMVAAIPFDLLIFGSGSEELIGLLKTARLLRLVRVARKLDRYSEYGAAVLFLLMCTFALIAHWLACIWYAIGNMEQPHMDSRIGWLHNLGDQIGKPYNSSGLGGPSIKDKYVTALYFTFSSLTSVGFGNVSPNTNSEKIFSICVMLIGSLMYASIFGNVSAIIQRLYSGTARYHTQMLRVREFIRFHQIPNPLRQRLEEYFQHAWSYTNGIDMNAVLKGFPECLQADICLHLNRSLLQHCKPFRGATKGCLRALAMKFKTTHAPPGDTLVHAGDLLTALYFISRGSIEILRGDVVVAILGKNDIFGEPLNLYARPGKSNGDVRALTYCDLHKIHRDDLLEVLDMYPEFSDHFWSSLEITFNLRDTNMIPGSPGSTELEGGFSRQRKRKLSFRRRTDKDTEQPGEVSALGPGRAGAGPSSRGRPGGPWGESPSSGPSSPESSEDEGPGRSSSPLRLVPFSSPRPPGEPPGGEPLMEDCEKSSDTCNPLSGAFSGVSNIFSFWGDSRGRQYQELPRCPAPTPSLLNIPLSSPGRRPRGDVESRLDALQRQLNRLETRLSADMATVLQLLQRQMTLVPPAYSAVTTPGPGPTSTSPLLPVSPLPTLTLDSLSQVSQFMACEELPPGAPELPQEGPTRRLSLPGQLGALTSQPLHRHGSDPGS
row,Compound,"hERG current change (%, negative = inhibition) at 10uM"
1,CC(C)Oc1cccc(C(=O)C2CCCN(Cc3ccon3)C2)c1 (stereo not shown),-3.37%
2,Cn1c(=O)c2c(nc(NCc3ccco3)n2CC(O)CO)n(C)c1=O (stereo not shown),22.1%
3,Cc1nc(N2CCN(S(=O)(=O)c3ccc(F)cc3)CC2)c2c(-c3cccs3)csc2n1,11.6%
4,CCOP(=O)(O)c1cccc(OCCOCCOc2cccc(P(=O)(O)OCC)c2)c1,4.45%
5,CCN1CCN(C2=NC(=O)/C(=C/c3ccc(C)o3)S2)CC1,-20.9%
6,CCOc1ccccc1N1CCN(c2nc(N)c(C#N)c(CC#N)c2C#N)CC1,-37.2%
7,CCOC(=O)c1c(NC(=O)c2cccs2)sc(C)c1CC,2.45%
8,O=C1NC(=O)C(=Cc2csc3ccccc23)C(=O)N1,7.68%
9,c1ccc(CN2CCCC3(CCCN(Cc4nc(CC5CC5)no4)C3)C2)cc1 (stereo not shown),-52.1%
10,Cc1cc(O)cc(O)c1C=NCc1ccco1,-8.53%
11,CCc1nc(N2CCN(C(C)=O)CC2)c(C#N)c2c1COC(C)(C)C2,-0.704%
12,Cc1ccc(NC(=O)[C@H](NC(=O)[C@@H]2Cc3ccccc3CN2)c2ccccc2)cc1C,-37.9%
13,CCCCNC(=O)c1cc([N+](=O)[O-])[nH]n1,19.1%
14,COc1ccc(CN2C(=O)CCC2(C)C(=O)NC2CCCCCC2)cc1 (stereo not shown),-13.8%
15,CCC(=O)Nc1nnc(S(=O)(=O)N2CCCC2)s1,8.85%
16,COc1cc(NC2c3ncccc3C(=O)N2Cc2ccco2)cc(OC)c1 (stereo not shown),-0.0378%
17,CCC(C)Cn1c(C(C)O)nc2ccccc21 (stereo not shown),0.00748%
18,CCN(CC)C(=N)/C(C#N)=N/Nc1ccc(C)cc1,-56.6%
19,Cc1[nH]c2ccccc2c1SCc1nnc(SCc2ccccc2)n1C,4.6%
20,COc1ccc(OC)c(CN2CCC(C(=O)N3CCN(c4ccccc4F)CC3)CC2)c1.O=C(O)C(=O)O,-65.3%
21,O=C(Nc1ccncc1)c1cccn(Cc2ccccc2)c1=O,-55.8%
22,CCN(CC)c1ccc(CN(C)CCc2ccc(OC)c(OC)c2)cc1,-66.1%
23,Nc1c(C(=O)NC2CCCCC2)nsc1C(=O)OCC(=O)NC1CCCCC1,12.5%
24,CC(=O)c1ccc(NC(=O)CS(=O)(=O)c2cn(CC(=O)N3CCOCC3)c3ccccc23)cc1,-58.6%
25,CCn1c(COc2cccc(C)c2)nnc1SCC(=O)Nc1cccc(C(=O)OC)c1,-2.45%
26,COc1ccc(CN(C)C(C)C(=O)Nc2ccc(S(=O)(=O)N3CCCCC3)cc2)cc1F (stereo not shown),-19.7%
27,COc1ccc(C(=O)N2CCN(c3ccc([N+](=O)[O-])c(-n4nc(C)cc4C)c3)CC2)cc1,-78.2%
28,O=C(NCc1ccncc1)c1cccc(S(=O)(=O)Nc2ccc(SC(F)F)cc2)c1,-3.21%

row,Compound,"hERG current change (%, negative = inhibition) at 10uM"
1,CCCc1cc(=O)oc2cc(C)cc(OCc3nn[nH]n3)c12,13%
2,CCOC(=O)C1(Cc2cccc(OC)c2)CCN(Cc2ccccc2OC)CC1,-51.3%
3,CC1CCN(CCNC(=O)c2ccc3c(=O)n(Cc4ccc(Cl)cc4)c(=S)[nH]c3c2)CC1,-15.8%
4,COc1ccc(CN2CCSCC2)c(OC)c1C,13.5%
5,COc1ccc(OC)c(CN2CCN(C(=O)c3cccc(S(=O)(=O)Nc4ccc(C)cc4)c3)CC2)c1,-34.6%
6,Cc1ccccc1C(=O)NCCNC(=O)c1ccccn1,6.75%
7,COc1ccc(-c2nnc(SCC(=O)NCC3CCCO3)n2C)cc1 (stereo not shown),9.8%
8,Cc1cnc(NC(=O)C(C)N2CCN(C)CC2)s1.O=C(O)C(=O)O (stereo not shown),20.7%
9,CCOC(=O)N1CCN(C(=O)c2cc3cc(OC)c(OC)cc3[nH]2)CC1,5.96%
10,CN1CCN(CCCC(=O)c2ccc(F)cc2)CC1.Cl,-14.5%
11,O=C(Nc1nccs1)C1CCN(S(=O)(=O)c2ccc(F)cc2)CC1,2.1%
12,OC1(c2ccc(Cl)cc2)CCN(Cc2cn[nH]c2-c2ccc(F)cc2)CC1,-68.7%
13,Nc1c(-c2ccccc2)cnn1-c1cccc(Cl)c1,-12.3%
14,Cn1ncc(C#N)c1NC(=O)C1CC(c2ccc(Cl)c(Cl)c2)=NO1 (stereo not shown),-9.94%
15,CN(C)CCOC(=O)c1ccc2c(c1)S(=O)(=O)c1ccccc1C2=O.Cl,-6.3%
16,O=[N+]([O-])c1cccc2c(Cl)ccnc12,-0.808%
17,CC12COC3(C(=O)Nc4ccc(F)cc4)CC1CCC32C (stereo not shown),-18%
18,Cc1ccccc1N1CCN(Cc2cccc(C(=O)O)c2)CC1.Cl,1.27%
19,OC(CN1CCCCC1)Cn1c2ccccc2c2ccccc21 (stereo not shown),3.16%
20,O=C(N/N=C/c1ccc(OC(F)F)cc1OC(F)F)c1cccc(S(=O)(=O)N2CCOCC2)c1,-33.1%
21,Cc1ccc(NC(=O)COC(=O)c2cccc(OC(F)F)c2)cc1S(=O)(=O)N1CCCCC1,-21.1%
22,CCOc1cccc(OCCOCCOc2ccccc2C(C)=O)c1,-7.23%
23,CC(O)C(O)C(O)C(O)C1NCCS1 (stereo not shown),6.81%
24,COc1ccccc1C(=O)OCn1nnc2ccccc2c1=O,-1.17%
25,CCCS(=O)(=O)N1CCCC(C(=O)NC(C)c2ccc3c(c2)OCCO3)C1 (stereo not shown),9.55%
26,COC(=O)C1=C(C(=O)OC)C(c2cc(Br)ccc2O)c2sc(=O)[nH]c2S1 (stereo not shown),-47.6%
27,CCc1ccc(S(=O)(=O)N2c3ccc(C)cc3C3CN(C)CCC32)cc1 (stereo not shown),-60.4%
